The panel holds about 79,000 compounds, 15% with a hit somewhere; the sample as a whole holds those more often. Unmarked numbers belong to inactive results. The source made the active and inactive calls. Cut-off read from the data, not from the text of the source: active = growth inhibition above about 70%; inactive = the rest.
Tests used:
[1] = NCI Yeast Anticancer Drug Screen. Data for the rad50 strain (AID 155);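 note: 0% = growth of vehicle-only cultures of the same strain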; conditions: S. cerevisiae rad50 strain growth inhibition; at 50.0 µM; hits give high values
Method in brief: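 Compounds were tested on a yeast strain with an engineered DNA damage repair alteration; the reported value is growth inhibition normalised to vehicle treatment.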

[2] = NCI Yeast Anticancer Drug Screen. Data for the mec2-1 strain (AID 157); conditions: S. cerevisiae mec2-1 strain, at 50.0 µM, hits give high values
Method in brief: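 Using mec2-1 yeast: add compound, measure growth, express inhibition versus vehicle-treated cultures.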

[3] = NCI Yeast Anticancer Drug Screen. Data for the sgs1 mgt1 strain (AID 161);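 note: 0% = growth of cultures given vehicle only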; conditions: S. cerevisiae sgs1 mgt1 strain, at 50.0 µM, hits give high values
Method in brief: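 Yeast cells carrying a defined DNA-repair defect were exposed to test compounds. Growth inhibition was measured relative to vehicle-treated controls.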

[4] = NCI Yeast Anticancer Drug Screen. Data for the cln2 rad14 strain (AID 165);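 note: 0% = growth equal to vehicle treated cultures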; conditions: S. cerevisiae cln2 rad14 strain, at 50.0 µM, hits give high values
Method in brief: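 Yeast strain cln2 rad14, bearing defects in cell cycle control and DNA repair, serves as the test system; values reflect growth inhibition compared with vehicle.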

[5] = NCI Yeast Anticancer Drug Screen. Data for the bub3 strain (AID 167); conditions: S. cerevisiae bub3 mutant strain, at 50.0 µM, hits give high values
Method in brief: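 Growth of a checkpoint-deficient yeast mutant is measured after compound exposure. Values represent inhibition relative to vehicle.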

[6] = NCI Yeast Anticancer Drug Screen. Data for the mlh1 rad18 strain (AID 175); conditions: S. cerevisiae mlh1 rad18 strain growth inhibition; at 50.0 µM; hits give high values
Method in brief: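 Steps: expose repair-defective yeast to compound; measure growth; express inhibition against vehicle-treated controls.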

| SMILES | growth inhibition [1] | growth inhibition [2] | growth inhibition [3] | growth inhibition [4] | growth inhibition [5] | growth inhibition [6] |
| --- | --- | --- | --- | --- | --- | --- |
| CCOC(=O)C(C)(C(=O)OCC)C(C)Cc1cccc2ccccc12 (stereo unspecified) | -12.6% | 0.95% | -4.45% | -31.4% | -7.15% | -3.6% |
| CCOC(=O)CCCCCCCCC(=O)Nc1ccc(-n2[nH]c(=O)cc2C)cc1 | -2.6% | -31% | -27.6% | 6.95% | -4.1% | -3.3% |
| Cc1cc(Cl)ccc1NC(=O)Nc1c(Oc2ccc(Cl)cc2)ccc(Cl)c1S(=O)(=O)O | 76.8% (active) | 36.8% | 55.5% | 3.85% | -0.75% | 45.9% |
| OC1COC(O)(CNCCc2c[nH]c3ccc(OCc4ccccc4)cc23)C(O)C1O (stereo unspecified) | -25.5% | 7.25% | -18.2% | -49.7% | -20.7% | 19.1% |
| COC(=O)c1nc(N)nc(C(=O)OC)c1C(=O)c1ccc(F)cc1 | 8.55% | -1% | -12.3% | 5.35% | 9.4% | 20.6% |
| NC(=O)N1CCCCN1C(N)=O | 9.9% | -7.95% | -1.6% | -55% | 6.75% | -4.65% |
| S=C(Nc1ccccc1)Nc1ccccc1S | -15.4% | -19.8% | 6.75% | -20.4% | 14.7% | -18.9% |
| CCOc1ccccc1/C=C(\C#N)c1cccc(Cl)c1 | 42.6% | 9.75% | 29.9% | 13.8% | 19.5% | -4.15% |
| O=C1C(c2ccccc2)=[N+]([O-])c2cc([N+](=O)[O-])ccc21 | -15.8% | 5.65% | 13.8% | 23.2% | 14.8% | 36% |
| NC(=O)Cc1csc(Br)n1 | 12.9% | 0.8% | -6.2% | -32.2% | 15.4% | 7.9% |
| c1ccc2c(CCNC3=NCCO3)cccc2c1 | -11.1% | -16.6% | -10.8% | -7.5% | -1.6% | 1.45% |
| CC1NC(=O)C(C)C(c2ccccc2)N(N=O)C1c1ccccc1 (stereo unspecified) | -10.7% | 7.8% | 14.6% | 0.05% | -25.6% | 11% |
| Cc1cc(NC(=O)NC(=O)c2ccccc2N(C)C)ccc1Oc1ncc(Br)cn1 | -14.6% | -13.8% | -13.3% | 12.2% | -3.4% | -4.45% |
| Cc1nc2[nH]cc(-c3ccccc3)c2c(=N)n1-c1ccc(F)cc1 | -7.45% | 0.8% | -11.2% | -23.1% | -7.6% | 0.55% |
| O=C(Nc1cc(Cl)c(Cl)cc1Cl)Nc1cc(Cl)ccc1Oc1ccc(Cl)cc1S(=O)(=O)O | 98% (active) | 99.3% (active) | 99.2% (active) | 98.5% (active) | 98.8% (active) | 98.7% (active) |
| O=C1c2ccccc2-c2nc(-c3cccnc3)cc3c2c1nc1ccccc13 | 32.7% | 24.4% | 34.4% | 23% | 24.7% | 39% |
| CCN(CC)CCO/N=C1\CC(c2ccc(OC)c(OC)c2)Oc2ccccc21 (stereo unspecified) | 3.8% | 13.7% | 2.65% | 26.6% | -9.85% | 9.8% |
| C=C(CCCCCCCCC)CC(=O)SCCNC(=O)CCNC(=O)C(O)C(C)(C)COP(=O)(O)OP(=O)(O)OCC1OC(n2cnc3c(N)ncnc32)C(O)C1OP(=O)(O)O (stereo unspecified) | -7.95% | -14.8% | 0.55% | -17% | -19.6% | 0.4% |
| CN(C)/C=N/NC(=O)c1ccccc1N | -15% | -15.7% | -6.75% | -11.6% | 2.15% | 0.55% |
| CC(=O)Nc1ccc2oc(=O)ccc2c1 | -19.2% | -12.7% | -15.4% | -0.5% | -4.2% | -11.1% |
| CC1(C)OC2COC(c3[nH]nc(C(N)=O)c3C(=O)N=[N+]=[N-])C2O1 (stereo unspecified) | -11.3% | -1.35% | -12.1% | 4.35% | 7.85% | -9.95% |

| SMILES | growth inhibition [1] | growth inhibition [2] | growth inhibition [3] | growth inhibition [4] | growth inhibition [5] | growth inhibition [6] |
| --- | --- | --- | --- | --- | --- | --- |
| CC(C)CC(NC(=O)CNC(=O)CNC(=O)OCc1ccccc1)C(=O)O (stereo unspecified) | -0.1% | 7.75% | -2.1% | -21.8% | -0.9% | 10.8% |
| CN(C)CCCNC(=O)CCNC(=O)c1cc(NC(=O)c2cc(NC(=O)c3cc(NC(=O)c4nc(NC(=O)CCCNC(=O)c5cc(NC(=O)c6cc(NC(=O)c7cc(NC(=O)c8nccn8C)cn7C)cn6C)cn5C)cn4C)cn3C)cn2C)cn1C | -17.3% | -31.9% | 23.1% | 28.8% | 15.3% | -46.4% |
| C1CSC(Sc2nc(SC3=NCCS3)nc(SC3=NCCS3)n2)=N1 | -22% | -10.7% | -10% | -30.3% | -31.2% | -26.4% |
| Cc1ccc(NC(=O)Nc2ccc(C)cc2)cc1 | 0.7% | -14.9% | -12.8% | -9.25% | -2.3% | -18.1% |
| O=C(O)Cc1ccccc1-c1ccccc1 | -22.2% | -8.15% | -19.2% | 22.4% | -6.2% | -43.2% |
| N#Cc1c(-c2ccc([N+](=O)[O-])cc2)c(C#N)c(=O)n(NS(=O)(=O)c2ccccc2)c1-c1ccccc1 | 7.1% | 13.3% | -2.45% | 4.05% | 6.25% | 26.4% |
| N=C(N=C(N)N)N1CCOCC1 | 8.95% | 20.1% | 9.75% | 32.7% | 30.1% | -0.55% |
| CC(=O)CC(=O)N1CCC(C)CC1 | 20.4% | -24.9% | -16.4% | 27.6% | -14.1% | -10.2% |
| CCCCCC(=O)Oc1ccccc1OC | -8.1% | -5.55% | 1.15% | -29.4% | -7.85% | -7.9% |
| Cc1[nH]n(-c2ccccc2)c(=O)c1/C=N\C(N)=S | -37% | -37.9% | -34.1% | -50.9% | -48% | -25.1% |
| C[n+]1nnn(/N=C\c2ccccc2)c1N | -3.55% | 11.8% | 10.1% | -0.95% | 8.75% | 11.6% |
| CC(C#N)c1cn(S(=O)(=O)c2ccccc2)c2ccccc12 (stereo unspecified) | 30.6% | 3.4% | -5.4% | 9.75% | 52.7% | 37% |
| CC(=O)OC1CC2CCC1(c1ccccc1)C2 (stereo unspecified) | 0.85% | -25.1% | 0.4% | 14.4% | -1.2% | 3.15% |
| CC(=O)OCC(COC(C)=O)C(C)=O | -7.35% | -5.75% | -8.5% | 21.6% | 4.65% | -22.6% |
| CCC(c1ccc(OCc2ccccc2)cc1)c1cc2c(cc1OCCO)OCO2 (stereo unspecified) | 23.7% | 57% | -3% | 0.9% | 39.7% | 57% |
| COc1cc2oc3cc(=O)cc4oc(-c5ccccc5)cc(c2c2c1CCC(c1ccccc1)O2)c43 (stereo unspecified) | 6.75% | 7.9% | -17.4% | 3.6% | -8.7% | -10.2% |
| CSc1ccc(NC(=O)Nc2cc(C(C)C)ccc2C)cc1 | 0.6% | 38.4% | 13.9% | -18% | 43.2% | 28.2% |
| COc1cc2c(cc1O)C(=O)CCCC2 | -13.8% | 0.75% | -17.8% | -2.25% | 14.1% | 1.2% |
| O=C1OCC(c2ccccc2)(c2ccccc2)C(=O)N1O | 18.4% | -2.1% | 3.95% | 13.2% | 5.65% | 16.5% |
| O=NN(CC(=O)O)c1ccc2ccccc2c1 | 2.55% | -7.3% | 13.8% | -39.5% | -14.9% | -2.85% |

From PubChem BioAssay (NCI)
